Compounds without any hit were thinned out: in the full panel of roughly 79,000, 15% have a hit. The source made the active and inactive calls. Cut-off read from the data, not from the text of the source: active = growth inhibition above about 70%; inactive = the rest.
Tests used:
[1] = NCI Yeast Anticancer Drug Screen. Data for the wt1 strain (AID 149);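 note: 0% = growth of vehicle-treated wt1 cultures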; conditions: S. cerevisiae wt1 strain (SPY 50644) growth inhibition, hits give high values
Outline: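 wt1 yeast, compound-treated; % growth inhibition vs vehicle control.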

[2] = NCI Yeast Anticancer Drug Screen. Data for the rad50EPP+ strain (AID 151);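 note: 0% = growth of vehicle-treated control cultures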; conditions: S. cerevisiae rad50 mutant strain, hits give high values
Outline: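 Measured: growth inhibition of rad50EPP+ yeast. Reference: vehicle-treated controls. Screen uses strains with defined genetic alterations in DNA damage repair or cell cycle control.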

[3] = NCI Yeast Anticancer Drug Screen. Data for the mgt1 strain (AID 153); conditions: S. cerevisiae mgt1 mutant growth inhibition, hits give high values
Outline: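 Compounds were applied to mgt1 mutant yeast, and growth was then compared against vehicle-treated control cultures to give percent inhibition.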

[4] = NCI Yeast Anticancer Drug Screen. Data for the rad50 strain (AID 155);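 note: 0% = growth of vehicle-only cultures of the same strain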; conditions: S. cerevisiae rad50 strain growth inhibition, hits give high values
Outline: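 Genetically altered yeast (DNA repair pathway); compound treatment; growth inhibition vs vehicle ctrl.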

[5] = NCI Yeast Anticancer Drug Screen. Data for the rad14 strain (AID 159);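 note: 0% = growth of vehicle-treated control cultures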; conditions: S. cerevisiae rad14 strain growth inhibition, hits give high values
Outline: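 Test compounds were applied to a repair-deficient yeast strain. Its growth was then compared with that of cultures given vehicle alone, and inhibition was expressed relative to those controls.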

[6] = NCI Yeast Anticancer Drug Screen. Data for the sgs1 mgt1 strain (AID 161);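 note: 0% = growth of cultures given vehicle only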; conditions: S. cerevisiae sgs1 mgt1 strain, hits give high values
Outline: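 Percent growth inhibition was derived by comparing compound-exposed mutant yeast with vehicle-exposed cultures. The strain carries alterations in DNA damage repair.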

[7] = NCI Yeast Anticancer Drug Screen. Data for the CLN2oe strain (AID 163);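 note: 0% = growth of vehicle-only control cultures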; conditions: S. cerevisiae CLN2oe strain, hits give high values
Outline: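 Cells of an engineered yeast line with disturbed cell-cycle regulation are treated with compound. Inhibition of growth is then calculated relative to the vehicle-treated reference.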

[8] = NCI Yeast Anticancer Drug Screen. Data for the cln2 rad14 strain (AID 165);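 note: 0% = growth equal to vehicle treated cultures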; conditions: S. cerevisiae cln2 rad14 strain, hits give high values
Outline: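 Strain: cln2 rad14 yeast, altered in cell cycle control and DNA damage repair. Read-out: growth inhibition vs vehicle.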

[9] = NCI Yeast Anticancer Drug Screen. Data for the bub3 strain (AID 167); conditions: S. cerevisiae bub3 mutant strain, hits give high values
Outline: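 Yeast carrying a defined mutation is treated with each compound, and growth is compared with that of vehicle-exposed cells to give inhibition.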

[10] = NCI Yeast Anticancer Drug Screen. Data for the wt2 strain (AID 169);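 note: 0% = growth of vehicle-treated yeast cultures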; conditions: S. cerevisiae wt2 strain growth inhibition, hits give high values
Outline: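 Growth of compound-treated yeast is measured and expressed as inhibition relative to vehicle-only controls.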

[11] = NCI Yeast Anticancer Drug Screen. Data for the mlh1 strain (AID 171);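 note: 0% = growth of vehicle-treated control cultures of the same strain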; conditions: S. cerevisiae mlh1 strain growth inhibition, hits give high values
Outline: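 Test agents were incubated with yeast bearing a defined DNA damage repair or cell cycle control alteration; values are growth inhibition normalised to vehicle-treated cultures.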

[12] = NCI Yeast Anticancer Drug Screen. Data for the sgs1 strain (AID 173);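 note: 0% = growth of vehicle-only control cultures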; conditions: S. cerevisiae sgs1 mutant, hits give high values
Outline: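 Strain with an altered DNA repair or cell cycle pathway exposed to compound. Growth then measured. Value = inhibition versus vehicle control.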

[13] = NCI Yeast Anticancer Drug Screen. Data for the mlh1 rad18 strain (AID 175); conditions: S. cerevisiae mlh1 rad18 strain growth inhibition, hits give high values
Outline: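 A repair-deficient yeast strain is exposed to test compound, and growth is scored relative to vehicle-treated controls.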

[14] = at 5.0 µM (retest, dose inferred, filed as 0.5)
[15] = at 50.0 µM (retest, dose inferred, filed as 5.0)

Measured: growth inhibition

O=C1C(Br)=CC(Br)(Br)C=C1Br
active: [1]; at 33.0 µM 97% | [1]; at 100.0 µM 99% | [2]; at 11.0 µM 70% | [2]; at 33.0 µM 98% | [2]; at 100.0 µM 98% | [3]; at 33.0 µM 98% | [3]; at 100.0 µM 99% | [4]; [14] 99% | [4]; at 33.0 µM 95% | [4]; [15] 99% | [4]; at 50.0 µM 90.8% | [4]; at 100.0 µM 98% | [5]; at 33.0 µM 95% | [5]; at 100.0 µM 98% | [6]; [15] 100% | [6]; at 50.0 µM 93.7% | [7]; at 33.0 µM 98% | [7]; at 100.0 µM 99% | [8]; [15] 100% | [8]; at 50.0 µM 92.5% | [9]; at 33.0 µM 96% | [9]; [15] 99% | [9]; at 50.0 µM 92% | [9]; at 100.0 µM 98% | [10]; at 33.0 µM 96% | [10]; at 100.0 µM 98% | [11]; at 33.0 µM 96% | [11]; at 100.0 µM 98% | [12]; at 33.0 µM 96% | [12]; at 100.0 µM 98% | [13]; [14] 100% | [13]; [15] 100% | [13]; at 50.0 µM 90.6%
inactive: [1]; at 1.2 µM 6% | [1]; at 3.7 µM 9% | [1]; at 11.0 µM 47% | [2]; at 1.2 µM 24% | [2]; at 3.7 µM 31% | [3]; at 1.2 µM 9% | [3]; at 3.7 µM 1% | [3]; at 11.0 µM 58% | [4]; at 1.2 µM 0% | [4]; at 3.7 µM -3% | [4]; at 11.0 µM 30% | [5]; at 1.2 µM -32% | [5]; at 3.7 µM -10% | [5]; at 11.0 µM 28% | [6]; [14] -27% | [7]; at 1.2 µM 24% | [7]; at 3.7 µM 18% | [7]; at 11.0 µM 34% | [8]; [14] 56% | [9]; at 1.2 µM -8% | [9]; at 3.7 µM -16% | [9]; [14] 21% | [9]; at 11.0 µM 7% | [10]; at 1.2 µM -9% | [10]; at 3.7 µM -11% | [10]; at 11.0 µM 51% | [11]; at 1.2 µM -8% | [11]; at 3.7 µM -10% | [11]; at 11.0 µM 46% | [12]; at 1.2 µM 2% | [12]; at 3.7 µM 5% | [12]; at 11.0 µM 59%
